# Assay results published in PubChem BioAssay AID743060 (The Scripps Research Institute Molecular Screening Center, 2013).
# Where “and” joins values, the source holds several entries; their conditions need not be identical. Identical values can stand only once.
# Assay: inhibitors of T. brucei MetRS aminoacylation, late-stage follow-up, biochemical, radioactivity, round 1 (AID 743060)
# Details: purified enzyme, radiolabel aminoacylation, scintillation, 2 h; at 10 µM; stronger effect = higher value
row,Structure (SMILES),inhibition
1,CCN(CC)C(=O)C(=O)c1cn(CC(=O)N(CC)c2ccccc2)c2ccccc12,-7.96%
2,O=C(CSc1nnc2c(n1)[nH]c1ccc(Br)cc12)NCc1ccccc1,59.7%
3,COc1ccc(OCC(O)CNC(=O)Nc2ccc(Cl)cc2)cc1 (stereo unspecified),61.9%
4,O=C(Nc1ccc(F)c(Cl)c1)C1CC(=O)n2c(nc3ccccc32)N1 (stereo unspecified),90.3% and 93.6%
5,O=C(C(=O)N1CCOCC1)c1cn(CC(=O)N2CCCc3ccccc32)c2ccccc12,-4.11%
6,Cc1cccc(NC(=O)C2CC(=O)n3c(nc4ccccc43)N2)c1 (stereo unspecified),8.95%
7,O=C(CC(=O)Nc1cccc(Cl)c1)NN=Cc1ccccc1,81.1%
8,COCCc1nc2ccc(C(=O)NCCc3nc4ccc(OC)cc4[nH]3)cc2o1,-2.59%
9,O=C(NCc1nc2ccccc2[nH]1)C1=C[C@H](c2csc3ccccc23)C[C@H](OCCCCO)O1,97.8%
10,CCc1ccc2c(c1)c1nnc(SCC(=O)Nc3ccc4c(c3)OCO4)nc1n2C,-8.11%
11,O=C(NCc1nc2ccccc2[nH]1)C1=C[C@H](c2ccccc2)C[C@H](OCc2ccc(CO)cc2)O1,61.8%
12,C[C@H](O)[C@@H]1C(=O)N2CCc3c([nH]c4ccccc34)[C@@H]2C[C@@H]1N(C)Cc1ccc2c(c1)OCO2,80.4%
13,CCN(CCc1nc2ccc(C)cc2[nH]1)C(=O)c1ccc2ncccc2c1,-5.17%
14,Cc1ccc(NC(=O)CN(C)C(=O)CCSc2ccc(F)cc2)cc1,67.3%
15,COc1ccccc1-n1c(SCC(=O)Nc2ccc(Cl)cc2)nc(O)c(Cc2ccccc2)c1=O,67%
16,CCO[C@@H]1OC(C(=O)NCc2nc3ccccc3[nH]2)=C[C@H](c2ccc(Br)cc2)[C@H]1CCCO,64%
